Source: PubChem
Most compounds without a hit are left out; they make up all but 3% or so of the library.
OvCa metastasis – Primary qHTS assay for Inhibitors of ovarian cancer metastasis using an organotypic tumor microenvironment (TME) model | SKOV3ip1-GFP adhesion/invasion on 3D omental model, fluorescence | Potency, µM (doses to about 45.8 µM), without a hit: at the highest dose activity change, negative = inhibition, hits mostly inhibitors | hit rate 0.1% among 46,000 | AID 1963576, 2024;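 further: plate controls were DMSO wells for no effect and tomatine positive control wells for full effect; nearly all actives have a fitted effect of over 65% in size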
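Adhesion/invasion was scored as fixed GFP-labeled SKOV3ip1 cell counts (488/509 nm), normalized to DMSO and tomatine controls. Cancer cells in serum-free medium, with four compound doses (0.36-46 umol/L), sat 2 hr at RT then 16 hr at 37 C on a 48 hr fibroblast/mesothelial/ECM culture.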
PMP22 txn – Cell-based coincidence reporter assay to measure PMP22 gene transcription in S16 Pmp22-F2sN cells - Primary screen; S16 Pmp22-F2sN Schwann cells, FLuc/NLuc coincidence luminescence, 24 h; Potency, µM (top dose mostly 57.5 µM), for the others: at the top dose activity change, negative = inhibition, actives largely listed as inhibitors; hit rate 2% among 43,000; AID 1508649, 2021; active means clear falling dose curves in both reporters; inconclusive means both reporters move, but less clearly or upward; inactive means either reporter flat; the % is the NLuc reporter signal
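S16(c9) Schwann cells with FLuc/NLuc coincidence reporter in the Pmp22 3' UTR; compounds pin-transferred, 24 h at 37C. Dual-luciferase read: FLuc first, then NLuc after Stop&Glo, each 10 min at room temperature.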
S16 viability – Cell viability qHTS assay in S16 Pmp22-F2sN cells; Potency, µM (top dose mostly 57.5 µM), inactives show top-dose activity change, negative = cytotoxicity, usual class: cytotoxic; hit rate 0.48% among 43,000; AID 1508642, 2021; S16 Pmp22-F2sN Schwann cells (luciferase reporters placed in the Pmp22 gene) viability, CellTiter-Glo, 24 h; further: nearly all actives have a fitted effect of over 65% in size
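Rat S16 Schwann reporter line, 24 h treatment with library compounds delivered at 23 nL per well. Cell viability by CellTiter-Glo luminescence.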
pS6 MEF inh – Acumen qHTS Assay for Inhibitors of the mTORC1 Signaling Pathway in MEF (Tsc2-/-, p53-/-) Cells: Sytravon. Tsc2-/- p53-/- MEF, phospho-rpS6 immunofluorescence/PI, 24 h. Potency, µM (top dose mostly 38.3 µM), without a hit: at the highest dose activity change, negative = inhibition, most hits filed as inhibitors. hit rate 0.78% among 44,000. AID 493208, 2011;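 further: plate controls were DMSO for no effect and rapamycin for full effect; nearly all actives have a fitted effect of over 50% in size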
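Readout is phospho-S6 Alexa 488 signal normalized to PI per well, reported as % active cells with thresholds set from rapamycin (7.5 nM) and DMSO controls. Cells: Tsc2-/-, p53-/- MEFs, 24 hrs compound at 37 C; PI cell number serves as viability.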
p53null 39C kill – qHTS Screen for Compounds that Selectively Target Cancer Cells with p53 Mutations: Cytotoxicity of p53 Null Cells at the Nonpermissive Temperature; H1299 p53-null (neo) cells, 39C, ATPlite viability, 24 h; Potency, µM (series often up to 46.1 µM), without a hit: top-dose activity, negative = cell killing, hits mostly cytotoxic; hit rate 0.97% among 55,000;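 further: 0% = DMSO only and -100% = full killing by 100 µM tamoxifen; nearly all actives have a fitted effect of over 50% in size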
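Following overnight plating at 37C (600 cells/well), H1299-neo or H1299-p53A138V cells are dosed up to 46 uM. Incubation lasts 24 hr at 39C before ATP detection.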
p53null 32C tox – qHTS Screen for Compounds that Selectively Target Cancer Cells with p53 Mutations: Cytotoxicity of p53 Null Cells at the Permissive Temperature | AID 903, 2007 | hit rate 0.62% among 55,000 | Potency, µM (doses to about 46.1 µM), for the others: top-dose activity change, negative = cytotoxicity, hits mostly cytotoxic | H1299-neo p53 null cells, ATP luminescence, 24 h, 32C;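 further: 0% = DMSO only and -100% = full killing by 100 µM tamoxifen; nearly all actives have a fitted effect of over 55% in size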
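H1299-neo (p53 null) cells, 600/well, treated 24 h at 32C with compound up to 46 uM; ATPlite luminescence viability, normalized to DMSO and 100 uM tamoxifen; AC50 by Hill fit.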
Active calls of the source: *; i = inactive; ? = inconclusive; . = not tested or not shown. Unless noted, the call rests on the fitted dose curve; in most records, active means well fitted curve in the direction sought with a large enough effect; inconclusive means small, poorly fitted or top-dose-only effect, or another doubt; inactive means no such curve, though single readings can be large; an effect the other way counts as inactive or inconclusive. Unless noted, on the % scale 0 is the no-effect control and ±100 the full control effect; potency means the concentration at half of the fitted maximal effect.

SMILES	OvCa metastasis	PMP22 txn	S16 viability	pS6 MEF inh	p53null 39C kill	p53null 32C tox
N#Cc1ccccc1NC(=O)c1ccc2c(Cl)c3c(nc2c1)CCCC3	.	.	.	.	23%	1%
CCc1ccc(-n2nc(CO)c(C(=O)NC)n2)cc1	7%	-1%	0%	4%	20µM*	?
O=C(NCc1cccc(Cl)c1)c1cc2c(s1)-c1ccccc1SC2	-2%	-23%	-8%	-3%	-20%	21%
O=C(c1ccc(F)cc1)N1CCC[C@H](c2nc(-c3ccc(F)cc3)no2)C1	8%	.	.	.	.	.
OC[C@H]1O[C@@H](Oc2cc(O)cc(C=Cc3ccc(O)cc3)c2)[C@H](O)[C@@H](O)[C@H]1O	5%	.	.	.	.	.
O=S(=O)(O)CCSSCCS(=O)(=O)O	17%	.	.	.	.	.
CCCN(CCC)c1ccc(C2N=C(N)Nc3nc4ccccc4n32)cc1 (centres undefined)	?	?	?	-4%	3.2µM*	?
O=C(Nc1ccc2nn(-c3ccccc3)nc2c1)c1ccco1	.	.	.	.	-29%	-25%
CCN1CCN(CCCNC(=O)c2cnn(-c3ccc(C)cc3)c2C2CCN(C(=O)OC(C)(C)C)CC2)CC1	-7%	-49%	5%	1%	8%	2%
CC1=C(CC(=O)O)c2cc(F)ccc2C1=Cc1ccc(S(C)=O)cc1 (centres undefined)	37%	.	.	.	.	.
O=C(Nc1nc2ccc(F)cc2s1)c1nc(S(=O)(=O)Cc2ccccc2)ncc1Cl	?	6.2µM*	6.3µM*	-8%	?	11%
O=C(CSc1c2c(nc3cc(Cl)ccc13)CCCC2)NCc1ccccc1Cl	?	?	?	-26%	?	12%
COc1ccc(/C=N/Nc2nncc3ccccc23)cc1	.	.	.	.	.	4.5µM*
N#Cc1cc(NC(=O)Nc2nnc(-c3ccncc3)s2)ccc1-c1cn[nH]c1	-5%	.	.	.	.	.
COc1ccc2[nH]cc(CCNC(=O)Nc3ccccc3)c2c1	-21%	-48%	-2%	0%	-1%	4%
CS(=O)(=O)N1CCc2c(-c3cnc(N)nc3)nc(N3CCOCC3)nc21	8%	.	.	.	.	.
COc1ccc2nc(NC(=O)c3nc(S(=O)(=O)Cc4ccccc4F)ncc3Cl)sc2c1	7.1µM*	4.8µM*	3.5µM*	15µM*	-18%	-28%
O=C(CCCCCCNC(=O)c1cnc(N(c2ccccc2)c2ccccc2)nc1)NO	-13%	.	.	.	.	.
CCN1CCc2nc3sc(C(=O)Nc4cccc(Cl)c4C)c(N)c3cc2C1	-6%	12µM*	?	?	?	-4%
Cc1ccc(-c2nc3ccccc3[nH]2)cc1NC(=O)COc1ccccc1[N+](=O)[O-]	?	?	-29%	2.3µM*	?	?
Cc1cccc(NS(=O)(=O)c2ccc3[nH]c4c(c3c2)CCCCCC4)c1	-13%	?	?	13µM*	-9%	65%
COc1ccc(-c2cc(C(F)(F)F)nc(S(=O)(=O)CCCC(=O)Nc3cccc(O)c3)n2)cc1OC	-21%	6µM*	8.9µM*	?	?	25%
N#CC(=C(O)c1ccc(Cl)cc1Cl)c1nc2cc(Cl)ccc2c(=O)[nH]1	-7%	.	.	.	.	.
COc1cccc(-c2oc3ccc(C)cc3c(=O)c2O)c1	-5%	?	-26%	?	22µM*	?
CC(C)CN(C[C@H](O)[C@H](Cc1ccccc1)NC(=O)O[C@H]1CCOC1)S(=O)(=O)c1ccc(N)cc1	-6%	.	.	.	.	.
SMILES	OvCa metastasis	PMP22 txn	S16 viability	pS6 MEF inh	p53null 39C kill	p53null 32C tox
CCOc1ccc(/C=C/c2nc3ccccc3n2S(=O)(=O)c2ccc(Br)cc2)cc1	-6%	-1%	-7%	-2%	7.9µM*	13µM*
Cc1cccc(OCc2ccc(-c3nc(C#N)c(NCCN(C)C)o3)o2)c1	-16%	?	?	5.2µM*	-18%	2%
COc1ccccc1C1C=C(c2ccc(Cl)cc2)Nc2nc(-c3ccc(Cl)cc3)nn21 (centres undefined)	-3%	?	-16%	12µM*	34%	20%
CC(C)n1cnc2c(NCCCCCCNC(=O)OC(C)(C)C)nc(NCCO)nc21	-2%	.	.	.	.	.
CCOC1OC(=O)C[C@H]1NC(=O)[C@@H]1CCCN1C(=O)[C@@H](NC(=O)c1ccc(N)c(Cl)c1)C(C)(C)C (some centres undefined)	-24%	.	.	.	.	.
O=C1CC(c2ccccc2)Cc2[nH]c(=O)c(-c3nc(-c4cccc(Cl)c4)cs3)cc21 (centres undefined)	?	-21%	?	12µM*	-16%	22%
O=C(O)CCSc1nnc(-c2ccc(Cl)cc2Cl)o1	2%	?	-3%	2%	?	?
CCN1CCN(c2ccc(Nc3cc(N(C)C(=O)Nc4c(Cl)c(OC)cc(OC)c4Cl)ncn3)cc2)CC1	2%	.	.	.	.	.
CC(=O)O[C@]1(C(C)=O)CC[C@H]2[C@@H]3C=C(Cl)C4=CC(=O)[C@@H]5C[C@H]5[C@]4(C)[C@@H]3CC[C@@]21C	-21%	.	.	.	.	.
O=C(CN1C(=O)C2(OCCO2)c2ccccc21)c1ccc(Cl)cc1	.	.	.	.	3%	4%
Oc1ccccc1-c1nc(/C=C/c2ccccc2Cl)no1	-14%	?	-2%	-5%	10µM*	10µM*
Cc1ccccc1C(C(=O)NC1CCCCC1)N(C(=O)CNc1ccc(C#N)cc1)c1cccc(F)c1 (centres undefined)	0%	.	.	.	.	.
Cc1cccc(NC(c2cccc(Cl)c2)c2ccc3cccnc3c2O)n1 (centres undefined)	i	?	?	?	2.5µM*	?
O=C1CC(c2nc3ccccc3n2CCCCOc2ccccc2)CN1c1ccccc1Cl (centres undefined)	i	?	-24%	-2%	13µM*	?
Cc1cc(OC(=O)c2cc(-c3ccc4c(c3)OCCO4)on2)ccc1Cl	i	-8%	0%	-1%	16µM*	-27%
COc1ccc(NC(=O)c2oc3ccc4c(c3c2C)C(=O)CC(C)(C)O4)cc1OC	6%	?	6%	1%	3.2µM*	13µM*
